Sampled rows, rich in hits. Any-hit rate of the full collection: about 2.4%.
Pol iota inh: blocks human DNA polymerase iota activity; AID 588590; Potency, µM (titrated, usually from 115 µM), for inactives: at the top dose activity, negative = inhibition, actives largely listed as inhibitors; actives 1% (n = 390,000); Q9UNA4; Pol iota fluorescent replication assay, 10 min
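Pol iota at 10 nM preincubated 15 min with compounds at room temperature; reaction started with fluorescent substrate, 50 nM final. Fluorescence read kinetically at 0 and 10 min; buffer-only wells as negative control.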
POLB inh: inhibitors of human DNA polymerase beta; P06746; Pol beta primer extension/strand displacement, fluorescence kinetic; Potency, µM (doses to about 114 µM), for inactives: at the top dose activity change, negative = inhibition, most hits filed as inhibitors; actives 1.3% (n = 340,000); AID 485314; note: % is set by controls: 0 for no effect and ±100 for the full control effect
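Reaction started by 50 nM substrate onto compound-treated Pol beta (10 nM, 15 min preincubation, room temperature); plates read at 0 min and 10 min. Normalized concentration-effect data fitted by four-parameter Hill equation.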
FEN1 inh: blocks human flap endonuclease 1; P39748; Recombinant FEN1 flap cleavage, fluorescence, 15 min; Potency, µM (doses to about 114 µM), inactives show top-dose activity change, negative = inhibition, hits mostly inhibitors; actives 0.35% (n = 390,000); note: % is set by controls: 0 for no effect and ±100 for the full control effect; nearly all actives have a fitted effect of over 65% in size
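In this screen, 50 nM flap DNA substrate was added to 10 nM FEN1 pretreated with compound for 15 min at room temperature; cleavage was followed with reads at 0 and 15 min, and Hill fitting gave concentration–response parameters.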
Pol kappa inh: blocks human DNA polymerase kappa activity | AID 588579 | purified Pol kappa, fluorescent DNA synthesis assay, 10 min | actives 0.53% (n = 400,000) | Potency, µM (top dose mostly 107 µM), for the others: top-dose activity, negative = inhibition, actives largely listed as inhibitors; note: % is set by controls: 0 for no effect and ±100 for the full control effect
Target sequence (Q9UBT6 whole entry, looked up): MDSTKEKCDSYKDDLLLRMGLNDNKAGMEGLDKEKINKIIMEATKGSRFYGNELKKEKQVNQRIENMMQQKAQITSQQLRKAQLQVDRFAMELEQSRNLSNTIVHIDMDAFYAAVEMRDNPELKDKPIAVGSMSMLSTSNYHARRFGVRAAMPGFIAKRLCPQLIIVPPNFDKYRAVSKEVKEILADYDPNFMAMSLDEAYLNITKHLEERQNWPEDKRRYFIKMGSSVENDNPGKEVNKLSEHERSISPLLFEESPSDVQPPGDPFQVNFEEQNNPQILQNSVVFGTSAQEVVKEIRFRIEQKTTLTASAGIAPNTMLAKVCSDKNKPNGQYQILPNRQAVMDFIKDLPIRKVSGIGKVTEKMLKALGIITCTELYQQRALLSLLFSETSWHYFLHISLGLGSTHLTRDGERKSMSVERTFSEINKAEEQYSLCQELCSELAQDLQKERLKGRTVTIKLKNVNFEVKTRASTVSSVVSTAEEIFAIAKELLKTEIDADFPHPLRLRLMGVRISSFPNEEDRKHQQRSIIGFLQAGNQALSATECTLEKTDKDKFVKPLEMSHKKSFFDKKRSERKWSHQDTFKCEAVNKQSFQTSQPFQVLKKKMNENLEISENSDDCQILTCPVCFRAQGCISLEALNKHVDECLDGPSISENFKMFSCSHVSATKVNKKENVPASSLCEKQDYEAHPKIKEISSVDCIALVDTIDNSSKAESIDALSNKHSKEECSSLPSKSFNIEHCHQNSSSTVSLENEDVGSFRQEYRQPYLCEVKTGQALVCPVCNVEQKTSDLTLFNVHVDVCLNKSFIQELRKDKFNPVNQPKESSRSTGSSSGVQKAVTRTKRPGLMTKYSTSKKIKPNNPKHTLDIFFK
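Fluorescent qHTS in 1536-well format: enzyme (10 nM) and compound sat 15 min at room temperature before 50 nM substrate (final) was added. Signal taken at 0 and 10 min; no-enzyme buffer wells were negative controls.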
Pol eta inh: inhibitors of human DNA polymerase eta. recombinant Pol eta, fluorescent DNA replication assay. Potency, µM (series often up to 114 µM), inactives show at the top dose activity change, negative = inhibition, actives largely listed as inhibitors. actives 1.2% (n = 390,000); note: % is set by controls: 0 for no effect and ±100 for the full control effect
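Pol eta at 10 nM preincubated with compounds 15 min at room temperature; reaction started with fluorescent substrate (50 nM final) and read kinetically at 0 and 10 min.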
WRN helicase inh: inhibitors of human WRN helicase | Q14191 | WRN helicase unwinding, fluorescent forked duplex, kinetic | Potency, µM (titrated, usually from 114 µM), for inactives: at the highest dose activity change, negative = inhibition, hits mostly inhibitors | actives 0.46% (n = 360,000); note: % is set by controls: 0 for no effect and ±100 for the full control effect; nearly all actives have a fitted effect of over 55% in size
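Screening of the MLSMR collection measured strand separation of a quenched forked DNA duplex (100 nM) by 20 nM WRN with 2 mM ATP, all final. Compounds were preincubated with enzyme 15 min at room temperature.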
The depositor's hits bear a star; ? = inconclusive; / = no result given; [ ] = another dose, or the depositor's remark. Calls come from the whole dose curve; as a rule, active = well fitted curve in the direction sought with a large enough effect; inconclusive = small, poorly fitted or top-dose-only effect, or another doubt; inactive = no such curve, though single readings can be large; an effect the other way counts as inactive or inconclusive. Potency is the fitted concentration of half-maximal effect.

SMILES | Pol iota inh | POLB inh | FEN1 inh | Pol kappa inh | Pol eta inh | WRN helicase inh
O=c1c2ccccc2sc2ccc(NCCCN3CCOCC3)cc12 | ? | / | 44.7µM* | 4.8% | ? | -17.0%
C[C@H](O)C(N)C(=O)O (stereo not given in full) | / | / | / | 7.2%[60.1 µM] | / | /
Cc1ccccc1NC(=O)CSc1nc(-c2ccccc2)cn1-c1ccccc1F | 28.5% | -16.8% | 1.0% | 0.6%[60.1 µM] | -26.6% | /
CSc1ccc(/C=C2\C=Cc3ccccc32)cc1 | 21.1% | / | 1.0% | -9.8% | / | /
CCCCCCC[n+]1ccc(/C=C/c2c(C)[nH]c3ccccc23)cc1 | 11.8% | / | ? | -26.9% | / | /
Cc1ccc(OCCn2nnc3sc4c(c3c2=O)CCC(C(C)(C)C)C4)cc1 (stereo not given) | -11.0% | 22.4µM* | -4.8% | -13.1% | / | /
Cc1ccc(N(C)C(=O)Cn2cnc3onc(-c4ccc(F)cc4)c3c2=O)cc1C | 5.2% | 2.0% | -16.7% | -2.3% | -8.2% | /
CCOc1ccccc1Nc1nc(-c2cccc(Cl)c2)c2c(n1)-c1ccccc1OC2 | -18.1% | 39.8µM* | 50.1µM* | 89.1µM* | -12.6% | /
COc1ccc(-n2cc3c(-c4cccc(Br)c4)nnc(C)c3n2)cc1 | ? | 27.6% | 79.4µM* | -10.7% | -17.4% | ?
O=C(OC(C(=O)O)C(OC(=O)c1ccccc1)C(=O)NCc1ccccc1)c1ccccc1 (stereo not given) | 89.1µM* | 27.2% | -9.6% | -6.2% | -9.5% | 1.6%
COc1cc(C)ccc1OCCOCCOc1cc(C)c(C)cc1Br | 100µM* | -3.4% | 5.8% | -3.8% | -11.8% | -13.9%[57.1 µM]
CC(=O)Nc1cccc(/C(C)=N/NC(=O)c2ccc(O)cc2)c1 | ? | 0.2% | -18.9% | 3.1% | -10.7% | -6.1%
Cc1ccccc1NC(=O)CSc1nnc(-c2ccco2)c(-c2ccco2)n1 | 10µM* | 14.1µM* | 56.2µM* | 31.6µM* | 50.1µM* | 39.8µM*
O=C(CSC(=S)N1CCCC1)c1cc(Br)cc(Br)c1O | ? | 50.1µM* | -14.8% | ? | ? | 56.2µM*
N=c1c(C(=O)NCc2ccco2)cc2c(=O)n3ccccc3nc2n1CCc1ccccc1 | ? | 31.6µM* | -23.4% | -26.7% | ? | -12.5%
Cn1cc(C(=O)N/N=C/C2=C(N3CCOCC3)C(=C/c3ccc([N+](=O)[O-])cc3)/CC2)ccc1=O | 50.1µM* | / | -13.9% | -33.5% | ? | -14.1%[57.1 µM]
C[n+]1c(-c2ccccc2)cc2c(=Cc3ccccc3)c3ccccc3n21 | 50.1µM* | / | ? | -10.8% | 13.4% | ?
O=c1cc(-c2ccccc2)oc2cc(O[C@@H]3O[C@H](CO)[C@@H](O)[C@H](O)[C@H]3O)c(O)c(O)c12 | / | / | / | 10µM* | / | /
COc1ccc(CN2CCn3ncc(C(=O)Nc4ccccc4)c3C2=O)cc1 | 11.4% | 2.5% | -9.1% | -5.1% | -6.4% | -14.9%[57.1 µM]
O=c1c2c3c(sc2nc2n1CCCCC2)CCC3 | 11.0% | 31.6µM* | -10.4% | 6.0% | -12.2% | 2.9%
COc1cccc(/C=C2/C(=O)NN(c3ccc(C)c(C)c3)C2=O)c1 | ? | ? | -1.2% | -0.9% | -11.8% | -2.4%
COc1ccc(-n2c(-c3ccc(C(C)(C)C)cc3)n[nH]c2=S)c(OC)c1 | / | / | / | / | -12.8% | -2.6%
NC(=NCc1ccc(Cl)cc1Cl)NC(=O)c1nc(Cl)c(N)nc1N | / | / | / | -4.3%[19.4 µM] | / | /
COc1ccc(OC)c(NC(=O)Cn2c(=O)c3cccn3c3ccccc32)c1 | -7.3% | ? | -15.3% | -20.9% | -5.6% | /
COc1cc(-c2ccc(N=Nc3ccc4c(S(=O)(=O)O)cc(S(=O)(=O)O)c(N)c4c3O)c(OC)c2)ccc1N=Nc1ccc2c(S(=O)(=O)O)cc(S(=O)(=O)O)c(N)c2c1O | / | / | / | 0.251µM* | / | /
SMILES | Pol iota inh | POLB inh | FEN1 inh | Pol kappa inh | Pol eta inh | WRN helicase inh
COc1cc2c(NC3CCN(C)CC3)nc(N3CCCN(C)CC3)nc2cc1OCCOCCN1CCCC1 | -15.8% | / | 20µM* | -16.4% | / | /
COc1ccccc1-c1nnc(SCCOc2ccccc2C)o1 | 5.8% | -14.9% | ? | -7.7% | / | /
OCc1ccccc1SSc1ccccc1CO | ? | / | ? | -5.5% | -4.4% | 14.1µM*
CCc1ccc(NC(=O)C2CCN(S(=O)(=O)c3ccc4c(c3)NC(=O)C(C)S4)CC2)cc1 (stereo not given) | 79.4µM* | ? | -15.0% | -18.8% | 0.3% | -33.3%
O=C(Nc1ccc2nc(-c3ccco3)c(-c3ccco3)nc2c1)NC1CC1 | 1.26µM* | 3.55µM* | 50.1µM* | 10µM* | 1.26µM* | 10µM*
O=c1cnc2cnc(Oc3cccc(Cl)c3)nc2n1Cc1ccc(F)cc1 | / | / | / | 0.4%[60.1 µM] | / | /
CCCCOc1cccc(C(=O)N(Cc2ccc(Cl)cc2)C2CCS(=O)(=O)C2)c1 (stereo not given) | 11.3% | 10.7% | -16.0% | -11.7% | -25.5% | /
CCOc1ccc(NC(=O)CSc2nc3ccsc3c(=O)n2Cc2ccc(C(=O)O)cc2)cc1 | / | / | / | / | 13.3% | -2.5%
Cc1ccc(C)c(N2C(=N)S/C(=C\c3ccc(-c4ccccc4C(=O)O)o3)C2=O)c1 | 14.1µM* | ? | -13.8% | ? | 22.4µM* | ?
O=C(COc1ccc2c(-c3ccccc3)cc(=O)oc2c1)N[C@H](Cc1c[nH]c2ccccc12)C(=O)O | -10.5% | 3.4% | -10.9% | -16.8% | ? | -8.1%
COc1ccc(S(=O)(=O)c2cnc(SCC(=O)Nc3cc(F)ccc3C)[nH]c2=O)cc1Cl | -18.3% | 50.1µM* | 4.7% | -28.9% | ? | /
O=C(N/N=C/c1cccc2ccccc12)c1ccncc1 | 2.7% | 20.1% | -0.3% | -10.9% | -2.8% | 11.2%
CCn1c(SCC(=O)NCc2ccco2)nnc1-c1cccc(N(C)C)c1 | 10.8% | / | -7.3% | -8.7% | / | /
CCOc1cc(/C=C(\C(=O)O)c2ccc(S(=O)(=O)N3CCCC3)s2)ccc1OC | 7.3% | / | 4.5% | 0.0% | -1.3% | 1.9%
CC(C)CCn1nnc2sc(-c3ccccc3)cc2c1=O | 14.9% | 5.7% | 14.4% | -8.6% | / | /
CC(=O)NCCn1c(SCC(=O)NCCC(C)C)nc2ccccc2c1=O | -9.1% | 20.2% | -1.4% | 22.4µM* | -12.0% | -9.2%
O=C(COC(=O)CNC(=O)c1ccccc1)Nc1ccccc1Cl | 17.2% | 7.2% | -1.8% | -21.5% | -0.7% | -8.2%
O=C1Nc2ccccc2C1=NN1CCCCCC1 | 109.7% | / | 0.6% | -7.4% | -2.0% | -28.2%
